According to PubChem BioAssay:
Records with an inconclusive call do not appear. Activity calls are given as the source filed them.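 Rule for the calls, unless noted: active = percent response above a set limit, the screen-wide mean plus 3 SD (cut at about 130% in these data); inactive = the rest.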

Legend:
[1] = yeast TOR pathway RPL19A-GFP modulators, primary screen, cell-based, S. cerevisiae, multiplex flow cytometry (AID 1862; in the data active = percent of DMSO control GFP below about 86%;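 note: lower values mimic rapamycin by blocking the RPL19A rise seen in DMSO cells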); details: S. cerevisiae RPL19A-GFP strain, flow cytometry fluorescence, 3 h; at 10 µM; stronger effect = lower value
[2] = modulators of MEP2-GFP levels in yeast, primary screen, S. cerevisiae, multiplex flow cytometry (AID 1867;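 active = GFP response, as percent of the DMSO control, above the screen-wide mean plus 3 SD, about 139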;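 note: median GFP channel fluorescence of barcode-gated MEP2-GFP cells measured by flow cytometry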); details: S. cerevisiae MEP2-GFP strain, 3 h, at 10 µM, stronger effect = higher value, 100% means same as DMSO wells
[3] = modulators of CIT2-GFP expression in yeast, primary screen, S. cerevisiae, GFP fusion, multiplex flow cytometry (AID 1870); details: 3 h, at 10 µM, stronger effect = higher value;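 note: barcoded CIT2-GFP strain pooled with four other GFP strains with rapamycin as positive control; median GFP fluorescence per well over plate mean of DMSO wells so 100% = DMSO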
[4] = modulators of LAP4-GFP expression in yeast, primary screen, S. cerevisiae, multiplex flow cytometry (AID 1873;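 active = GFP signal, as percent of the solvent control, above the screen mean plus 3 SD, about 149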); details: 3 h, at 10 µM, stronger effect = higher value
[5] = modulators of AGP1-GFP expression in yeast TOR pathway, primary screen, cell-based, multiplex flow cytometry, S. cerevisiae (AID 1887;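 active = GFP signal above the screen-wide mean plus 3 SD, that is over about 124.5% of the solvent control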;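 note: AGP1-GFP fusion strain of S. cerevisiae within a five-strain barcoded multiplex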); details: 3 h, at 10 µM, stronger effect = higher value
[6] = inhibitors of CD8+ T cell-vesicle binding, pilot screen, LFA-1/ICAM-1 modulator project, MLPCN validation set, flow cytometry (AID 2523;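 active = response below a set limit, under 55% cells CD8-positive and vesicle-bound, and CD8 cells' 90th-percentile brightness under 279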;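 for vesicle binding response: mean PE anti-B7-1 fluorescence of CD8+ cells relative to row control; 100% = QL9-loaded vesicles with DMSO vehicle in the same plate row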); details: 2C mouse CD8+ T cells, at 7 µM, stronger effect = lower value; double positive events: measured here: CD8+/vesicle+ event percentage
[7] = target: Integrin beta-1 (Homo sapiens) + Integrin alpha-4 (Homo sapiens) (UniProt P13612+P05556); assay: inhibition of HUTS-21 binding to VLA-4, pilot screen, VLA-4 allosteric modulator project, U937 cells, HUTS-21 mAb, flow cytometry, validation set (AID 2674;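 active = inhibition above 50%, about 3 SD of the validation set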;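 note: antibody binding induced by the VLA-4 ligand LDV present at three times its Kd; 0% = LDV ligand with antibody and no compound and 100% = antibody without LDV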); details: HUTS-21 LIBS mAb binding, at 6.7 µM, stronger effect = higher value, binding induced by LDV ligand
Sequence of Integrin beta-1 (Homo sapiens) + Integrin alpha-4 (Homo sapiens) (P05556 whole entry, looked up): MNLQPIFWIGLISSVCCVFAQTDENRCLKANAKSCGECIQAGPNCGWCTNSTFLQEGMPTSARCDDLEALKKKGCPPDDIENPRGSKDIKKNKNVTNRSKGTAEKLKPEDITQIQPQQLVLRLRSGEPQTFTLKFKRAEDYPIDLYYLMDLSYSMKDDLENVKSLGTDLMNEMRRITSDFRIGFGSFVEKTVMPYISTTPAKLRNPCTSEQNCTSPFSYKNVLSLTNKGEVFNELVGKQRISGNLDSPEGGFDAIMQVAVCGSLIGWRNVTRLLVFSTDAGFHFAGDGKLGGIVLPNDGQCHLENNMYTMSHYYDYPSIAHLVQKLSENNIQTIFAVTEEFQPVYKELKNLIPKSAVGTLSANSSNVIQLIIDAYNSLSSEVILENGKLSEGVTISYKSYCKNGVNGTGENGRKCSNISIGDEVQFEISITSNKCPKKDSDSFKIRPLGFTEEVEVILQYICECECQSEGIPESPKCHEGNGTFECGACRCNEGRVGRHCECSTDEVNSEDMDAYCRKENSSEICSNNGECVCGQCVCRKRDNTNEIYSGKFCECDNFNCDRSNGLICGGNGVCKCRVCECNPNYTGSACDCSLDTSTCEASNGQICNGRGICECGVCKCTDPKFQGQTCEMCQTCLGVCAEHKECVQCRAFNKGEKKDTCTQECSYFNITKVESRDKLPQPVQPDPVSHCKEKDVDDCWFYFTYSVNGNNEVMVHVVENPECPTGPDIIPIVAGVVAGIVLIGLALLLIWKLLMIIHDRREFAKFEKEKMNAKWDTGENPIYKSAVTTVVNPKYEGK
Sequence of Integrin beta-1 (Homo sapiens) + Integrin alpha-4 (Homo sapiens) (P13612 whole entry, looked up): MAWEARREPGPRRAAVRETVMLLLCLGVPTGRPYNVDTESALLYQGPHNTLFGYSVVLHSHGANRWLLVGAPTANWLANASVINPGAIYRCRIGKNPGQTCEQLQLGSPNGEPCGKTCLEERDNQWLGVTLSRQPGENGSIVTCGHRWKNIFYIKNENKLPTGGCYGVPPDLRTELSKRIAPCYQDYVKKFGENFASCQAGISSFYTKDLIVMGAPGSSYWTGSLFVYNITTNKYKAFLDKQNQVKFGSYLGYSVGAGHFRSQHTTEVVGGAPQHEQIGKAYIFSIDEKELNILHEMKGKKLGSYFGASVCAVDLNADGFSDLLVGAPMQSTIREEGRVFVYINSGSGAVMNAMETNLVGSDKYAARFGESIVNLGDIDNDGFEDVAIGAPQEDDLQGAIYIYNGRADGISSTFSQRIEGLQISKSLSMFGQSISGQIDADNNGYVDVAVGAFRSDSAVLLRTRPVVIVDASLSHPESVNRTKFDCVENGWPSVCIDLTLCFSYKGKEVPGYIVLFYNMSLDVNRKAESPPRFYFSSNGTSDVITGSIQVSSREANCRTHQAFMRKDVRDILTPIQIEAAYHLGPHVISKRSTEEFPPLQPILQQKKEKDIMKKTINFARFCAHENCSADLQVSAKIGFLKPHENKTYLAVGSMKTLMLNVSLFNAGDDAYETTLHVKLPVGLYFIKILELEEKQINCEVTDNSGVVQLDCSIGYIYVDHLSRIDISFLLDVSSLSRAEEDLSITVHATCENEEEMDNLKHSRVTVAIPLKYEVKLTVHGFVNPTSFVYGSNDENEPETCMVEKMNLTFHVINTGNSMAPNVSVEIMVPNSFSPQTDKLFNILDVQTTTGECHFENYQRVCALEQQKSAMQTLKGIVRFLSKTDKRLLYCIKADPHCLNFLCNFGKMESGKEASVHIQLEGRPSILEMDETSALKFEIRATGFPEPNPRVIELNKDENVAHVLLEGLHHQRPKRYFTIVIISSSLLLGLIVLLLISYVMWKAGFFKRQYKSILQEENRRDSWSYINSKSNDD

[8] = superoxide lowering in aged yeast cells, pilot screen, validation compound set (AID 2706;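 active = superoxide response below 65% of plate, a cut near 3 SD across the whole screen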;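 note: yeast exposed to compound for one week at 30 degrees C before staining; 100% = mean of all compound wells on the same plate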); details: S. cerevisiae aging, superoxide DHE fluorescence; at 10 µM; stronger effect = lower value
[9] = target: Beta-adrenergic receptor kinase 1 (Homo sapiens) (UniProt P25098); assay: GRK2 binders displacing RNA aptamer, biochemical, validation, human GRK2, bead flow cytometry (AID 488806;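 active = aptamer binding inhibition above 30%, about 3 SD of noise from non-fluorescent compounds; inactive = inhibition at or below 30%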); details: bead-bound GRK2, FAM-aptamer displacement, at 10 µM, stronger effect = higher value
Sequence of Beta-adrenergic receptor kinase 1 (Homo sapiens) (P25098 whole entry, looked up): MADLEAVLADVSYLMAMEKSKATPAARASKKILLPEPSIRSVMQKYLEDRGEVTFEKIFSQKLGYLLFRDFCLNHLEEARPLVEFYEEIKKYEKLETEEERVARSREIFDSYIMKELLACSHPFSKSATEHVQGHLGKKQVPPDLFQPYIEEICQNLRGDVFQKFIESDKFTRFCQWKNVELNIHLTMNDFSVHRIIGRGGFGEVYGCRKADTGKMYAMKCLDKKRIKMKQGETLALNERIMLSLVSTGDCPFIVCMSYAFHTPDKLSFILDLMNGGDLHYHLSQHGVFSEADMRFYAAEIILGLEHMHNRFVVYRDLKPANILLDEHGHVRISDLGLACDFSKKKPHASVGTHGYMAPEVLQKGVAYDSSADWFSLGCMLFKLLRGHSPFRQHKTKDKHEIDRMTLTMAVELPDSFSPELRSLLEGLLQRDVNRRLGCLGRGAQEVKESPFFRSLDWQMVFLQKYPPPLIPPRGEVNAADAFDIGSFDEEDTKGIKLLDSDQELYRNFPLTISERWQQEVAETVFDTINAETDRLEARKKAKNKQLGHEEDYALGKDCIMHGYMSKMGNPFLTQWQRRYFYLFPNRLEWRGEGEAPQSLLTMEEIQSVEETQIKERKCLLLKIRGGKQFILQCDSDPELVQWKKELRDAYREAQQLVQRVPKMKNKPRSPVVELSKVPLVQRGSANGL

[10] = target: Beta-2 adrenergic receptor (Homo sapiens) (UniProt P07550); assay: beta2AR agonists driving receptor internalization, pilot screen, cell-based, FAP fluorogen, flow cytometry, validation set (AID 504459;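 active = percent response above 42, roughly 3 SD of non-fluorescent test compounds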;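 note: agonist-driven loss of surface beta2AR via internalization measured by FAP dye flow cytometry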); details: Am2.2-beta2AR cells, FAP surface receptor flow cytometry; at 10 µM; stronger effect = higher value
Sequence of Beta-2 adrenergic receptor (Homo sapiens) (P07550 whole entry, looked up): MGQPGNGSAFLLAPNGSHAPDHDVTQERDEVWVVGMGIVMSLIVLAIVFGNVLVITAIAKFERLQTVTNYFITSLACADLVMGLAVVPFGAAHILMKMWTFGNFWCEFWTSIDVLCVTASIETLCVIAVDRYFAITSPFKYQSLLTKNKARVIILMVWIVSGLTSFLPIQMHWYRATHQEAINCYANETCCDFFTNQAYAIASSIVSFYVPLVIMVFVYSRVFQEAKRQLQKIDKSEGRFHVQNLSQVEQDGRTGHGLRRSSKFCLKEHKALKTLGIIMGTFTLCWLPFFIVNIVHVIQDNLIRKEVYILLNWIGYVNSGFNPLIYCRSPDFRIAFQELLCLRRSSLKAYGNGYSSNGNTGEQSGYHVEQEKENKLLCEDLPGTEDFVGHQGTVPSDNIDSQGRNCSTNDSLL

[11] = target: AP-2 complex subunit beta (Homo sapiens) (UniProt P63010); assay: inhibitors of arrestin peptide binding to AP2, pilot screen, biochemical, validation set, GST-AP2 beads, flow cytometry (AID 504541;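 active = inhibition above 54%, about 3 SD of non-fluorescent compounds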;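 note: AP2 carries R879A mutation and is captured from E. coli lysate; bead-bound FITC arrestin peptide fluorescence measuring arrestin peptide binding to AP2; 0% = DMSO wells and 100% = excess unlabeled arrestin peptide control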); details: FITC arrestin peptide, at 10 µM, stronger effect = higher value, AP2 beta2 appendage fragment, R879A mutant
Sequence of AP-2 complex subunit beta (Homo sapiens) (P63010 whole entry, looked up, the tested form may be a part, one chain of several): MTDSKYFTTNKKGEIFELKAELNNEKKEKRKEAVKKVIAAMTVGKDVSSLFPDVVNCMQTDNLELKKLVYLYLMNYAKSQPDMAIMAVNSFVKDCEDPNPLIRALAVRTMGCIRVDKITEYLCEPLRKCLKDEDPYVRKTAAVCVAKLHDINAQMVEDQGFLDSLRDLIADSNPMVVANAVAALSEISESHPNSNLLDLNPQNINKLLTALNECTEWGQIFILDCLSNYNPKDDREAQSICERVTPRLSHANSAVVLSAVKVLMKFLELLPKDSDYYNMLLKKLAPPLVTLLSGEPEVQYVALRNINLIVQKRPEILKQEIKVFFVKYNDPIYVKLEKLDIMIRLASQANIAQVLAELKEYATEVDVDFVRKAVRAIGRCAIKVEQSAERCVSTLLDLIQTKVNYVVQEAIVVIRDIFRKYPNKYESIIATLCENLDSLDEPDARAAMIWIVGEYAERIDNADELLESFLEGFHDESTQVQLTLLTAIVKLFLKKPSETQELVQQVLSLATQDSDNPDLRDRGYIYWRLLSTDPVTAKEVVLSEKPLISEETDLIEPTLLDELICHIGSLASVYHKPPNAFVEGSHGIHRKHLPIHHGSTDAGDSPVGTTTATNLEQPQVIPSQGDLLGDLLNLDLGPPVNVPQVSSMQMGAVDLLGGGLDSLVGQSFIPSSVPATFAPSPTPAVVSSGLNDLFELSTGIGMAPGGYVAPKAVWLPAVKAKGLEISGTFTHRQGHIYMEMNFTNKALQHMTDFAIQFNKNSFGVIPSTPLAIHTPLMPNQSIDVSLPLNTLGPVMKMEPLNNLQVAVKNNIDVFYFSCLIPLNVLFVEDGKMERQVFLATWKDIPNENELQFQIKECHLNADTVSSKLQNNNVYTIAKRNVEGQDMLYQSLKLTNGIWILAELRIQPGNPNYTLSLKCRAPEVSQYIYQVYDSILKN

[12] = yeast V-ATPase proton transport modulators, S. cerevisiae, pHLuorin, HTS validation (AID 504600; in the data active = response above about 15%;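 note: plate controls were DMSO for no effect and reference compound for full effect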); details: S. cerevisiae pHLuorin cytosolic pH, at 10 µM, stronger effect = higher value
[13] = test system: anti-desmoglein-3 scFv antibody binding to human DSG3; assay: inhibitors of anti-DSG3 scFv binding to DSG3, pilot screen, biochemical, validation compound set, bead-based, flow cytometry (AID 588368;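 active = binding below the plate cutoff, the plate median minus 3 SD, with a reading above zero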;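 note: signal is the median channel fluorescence of bead-bound GFP antibody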); details: Protein G beads, DSG3-Fc, scFv-GFP binding, at 10 µM, stronger effect = lower value
[14] = inhibitors of fungal efflux pumps CDR1, CDR2, MDR1, pilot screen, validation compound set, multiplex, phenotypic (AID 588506;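 active = efflux inhibition above 0.42, the validation set average plus 4 SD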;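 note: Nile Red retained in cells so higher fluorescence means more efflux inhibition; 0 = negative control wells and 1 = enniatin B 25 µM full block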); details: S. cerevisiae pump-expressing triplex, Nile Red efflux flow cytometry; at 10 µM; stronger effect = higher value; the pumps come from Candida albicans
[15] = target: ATP-binding cassette sub-family B member 6 (Homo sapiens) (UniProt Q9NP58); assay: ABCB6 transporter inhibitors, pilot screen, K562-ABCB6 cells, flow cytometry, validation set (AID 588550;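 active = inhibition above the screen-wide mean plus 3 SD, about 51%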;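 note: 0% = DMSO wells and 100% = benzethonium chloride 70 µM positive control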); details: K562-ABCB6 porphyrin accumulation, 1 h, at 10 µM, stronger effect = higher value
Sequence of ATP-binding cassette sub-family B member 6 (Homo sapiens) (Q9NP58 whole entry, looked up): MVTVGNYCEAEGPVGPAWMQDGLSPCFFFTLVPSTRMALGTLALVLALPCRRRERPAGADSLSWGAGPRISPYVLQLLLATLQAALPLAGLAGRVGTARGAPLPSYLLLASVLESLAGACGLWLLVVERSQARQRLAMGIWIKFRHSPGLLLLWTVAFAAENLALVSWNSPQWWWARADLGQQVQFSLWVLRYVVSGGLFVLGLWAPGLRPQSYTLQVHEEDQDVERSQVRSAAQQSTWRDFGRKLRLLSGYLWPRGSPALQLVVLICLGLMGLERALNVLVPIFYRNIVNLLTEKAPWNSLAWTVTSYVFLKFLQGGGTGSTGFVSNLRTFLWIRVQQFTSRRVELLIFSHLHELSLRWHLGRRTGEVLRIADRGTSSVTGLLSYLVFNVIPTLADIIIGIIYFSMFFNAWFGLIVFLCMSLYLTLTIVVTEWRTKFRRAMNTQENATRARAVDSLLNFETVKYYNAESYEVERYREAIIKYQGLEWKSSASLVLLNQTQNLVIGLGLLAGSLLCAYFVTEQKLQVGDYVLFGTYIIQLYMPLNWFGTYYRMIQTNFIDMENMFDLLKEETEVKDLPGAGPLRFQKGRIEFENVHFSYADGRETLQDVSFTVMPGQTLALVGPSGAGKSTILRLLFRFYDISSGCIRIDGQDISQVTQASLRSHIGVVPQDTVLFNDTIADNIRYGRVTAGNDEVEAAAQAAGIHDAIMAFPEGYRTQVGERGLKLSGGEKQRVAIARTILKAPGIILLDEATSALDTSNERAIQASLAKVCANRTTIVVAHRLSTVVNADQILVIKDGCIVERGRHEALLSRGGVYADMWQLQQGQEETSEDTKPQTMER

[16] = promoters of myeloid differentiation in arrested cells, primary screen, cell-based, GFP/MAC1 double positive, flow cytometry, validation set (AID 588685;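 active = differentiation response of at least 50%, scaled between solvent and reference control, from cells with both markers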;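 note: compound exposure lasts four days before antibody staining and flow analysis; 0% = DMSO wells and 100% = 5 µM fulvestrant positive control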); details: ER-HoxA9 marrow cells, stronger effect = higher value, normalized: vehicle 0, fulvestrant 100

| Structure (SMILES) | percent of DMSO control GFP [1] | GFP response vs DMSO [2] | percent response of DMSO control [3] | GFP response vs DMSO [4] | GFP response, % of DMSO [5] | double positive events [6] [%] | vesicle binding response [6] | inhibition [7] | superoxide response (% of plate) [8] | aptamer binding inhibition [9] | response [10] | inhibition [11] | response [12] | binding (% of control) [13] | efflux inhibition (fraction of control) [14] | inhibition [15] | differentiation response [16] |
| --- | --- | --- | --- | --- | --- | --- | --- | --- | --- | --- | --- | --- | --- | --- | --- | --- | --- |
| NCc1ccccc1COc1ccccc1 | 105% (inactive) | 109% (inactive) | 102% (inactive) | 117% (inactive) | 111% (inactive) | 62.7 | 179% (inactive) | 2.3% (inactive) | 96.7% (inactive) | 0% (inactive) | 4.62% (inactive) | 57% (active) | -3.28% (inactive) | 98% (inactive) | 0.05 (inactive) | 6% (inactive) | -15.2% (inactive) |
| COc1ccc(C2C3=C(CC(C)(C)CC3=O)N(C)C3=C2C(=O)CC(C)(C)C3)cc1 | 101% (inactive) | 99.6% (inactive) | 88% (inactive) | 110% (inactive) | 118% (inactive) | 62.6 | 173% (inactive) | 4.84% (inactive) | 104% (inactive) | 5% (inactive) | -20.5% (inactive) | 2.92% (inactive) | -12.8% (inactive) | 100% (inactive) | -0.09 (inactive) | 3% (inactive) | 3.88% (inactive) |
| CN1C(C(=O)Nc2ccccn2)=C(O)c2sccc2S1(=O)=O | 102% (inactive) | 97.7% (inactive) | 105% (inactive) | 93.7% (inactive) | 102% (inactive) | 63.2 | 168% (inactive) | -2.43% (inactive) | 113% (inactive) | -6% (inactive) | 4.21% (inactive) | 6.73% (inactive) | 4.48% (inactive) | 96% (inactive) | 0.035 (inactive) | 9% (inactive) | 4.2% (inactive) |
| Cc1ccc2c(c1)c(C)cc(=O)n2CCC(=O)O | 101% (inactive) | 102% (inactive) | 98.6% (inactive) | 116% (inactive) | 102% (inactive) | 61.6 | 210% (inactive) | 13.2% (inactive) | 97.2% (inactive) | 17% (inactive) | 4.73% (inactive) | 11.3% (inactive) | 1.4% (inactive) | 101% (inactive) | -0.24 (inactive) | 3% (inactive) | -20% (inactive) |
| CS(=O)(=O)Nc1ccc([N+](=O)[O-])cc1Oc1ccccc1 | 95.5% (inactive) | 97.6% (inactive) | 96.4% (inactive) | 115% (inactive) | 115% (inactive) | 62.2 | 188% (inactive) | -8.78% (inactive) | 106% (inactive) | 3% (inactive) | -35% (inactive) | -2.11% (inactive) | 2.46% (inactive) | 106% (inactive) | -0.09 (inactive) | 5% (inactive) | -8.93% (inactive) |
| N/C(=N\OC(=O)c1ccc(Br)o1)c1ccccn1 | 101% (inactive) | 102% (inactive) | 95.1% (inactive) | 124% (inactive) | 96.9% (inactive) | 67.8 | 232% (inactive) | 17.6% (inactive) | 117% (inactive) | 3% (inactive) | -28.6% (inactive) | 2.47% (inactive) | 5.72% (inactive) | 98.7% (inactive) | -0.04 (inactive) | 6% (inactive) | 5.85% (inactive) |
| COc1ccc(C(=O)c2oc3ccc(Br)cc3c2NC(C)=O)cc1 | 90.9% (inactive) | 122% (inactive) | 112% (inactive) | 82% (inactive) | 97.5% (inactive) | 61.7 | 140% (inactive) | 4.52% (inactive) | 104% (inactive) | 1% (inactive) | -11.6% (inactive) | 3.03% (inactive) | 3.34% (inactive) | 96.9% (inactive) | -0.02 (inactive) | 8% (inactive) | -0.82% (inactive) |
| CCOC(=O)c1ccc(NC(=S)NCCc2ccccc2F)cc1 | 100% (inactive) | 107% (inactive) | 101% (inactive) | 111% (inactive) | 93.7% (inactive) | 68.7 | 1410% (inactive) | -21.2% (inactive) | 98.7% (inactive) | 3% (inactive) | 2.84% (inactive) | 18.6% (inactive) | 1.24% (inactive) | 104% (inactive) | 0.58 (active) | -3% (inactive) | 9.04% (inactive) |
| COc1cc2nc(-c3ccccc3)nc(N3CCCC3)c2cc1OC | 104% (inactive) | 98.3% (inactive) | 107% (inactive) | 82.2% (inactive) | 104% (inactive) | 68.2 | 459% (inactive) | -36.8% (inactive) | 85.3% (inactive) | 6% (inactive) | -10% (inactive) | -3.58% (inactive) | 2.32% (inactive) | 98.2% (inactive) | -0.07 (inactive) | 11% (inactive) | -1.71% (inactive) |
